Shown are actives, neighbours in structure and some others; about 19% of the full set was active somewhere.
KB-V1 MDR tox = qHTS assay for MDR1-selective chemotherapeutics: Primary screen using the drug-selected MDR subline cells KB-V1. Potency, µM (highest dose often 46.1 µM), hits mostly cytotoxic. hit rate 3.4% among 400,000. KB-V1 MDR cells viability, CellTiter-Glo, 72 h; further: nearly all actives have a fitted effect of over 60% in size
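Drug-selected KB-V1 cells, grown in DMEM lacking phenol red with 10% FBS, receive compound titrations; after three days at 37 degrees C, surviving cell ATP is quantified by CellTiter-Glo luminescence and responses normalized and curve-fitted.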
HT1080 IDH1KD tx = qHTS for induction of synthetic lethality in tumor cells producing 2HG: qHTS for the HT-1080-IDH1KD cell line | hit rate 2% among 360,000 | Potency, µM (highest dose often 46.1 µM), inactives show at the top dose activity, negative = toxicity, hits mostly cytotoxic | AID 686971, 2013 | HT-1080 IDH1 knockdown viability, ATP luminescence, 48 h;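 further: 0% = DMSO wells and -100% = cell-free medium wells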
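Knockdown cells (IDH1KD HT-1080) received compounds 2 h after plating at 750 cells/well and were kept 48 h at 37 °C in 5% FBS RPMI. A CellTiter-Glo luminescence read gave % activity for curve fitting.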
HT1080NT lethal = qHTS for induction of synthetic lethality in tumor cells producing 2HG: qHTS for the HT-1080-NT fibrosarcoma cell line. HT-1080-NT fibrosarcoma viability, CellTiter-Glo ATP luminescence, 48 h. Potency, µM (top dose mostly 46.1 µM), for the others: at the top dose activity, negative = less viability, most hits filed as cytotoxic. hit rate 1.6% among 360,000;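 further: NT is the 2HG producing partner of a matched IDH1 knockdown line; 0% = DMSO-treated cells and -100% = media-only wells without cells; nearly all actives have a fitted effect of over 55% in size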
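Viability of the 2HG-overproducing fibrosarcoma line after 48 hours of compound exposure at 37 degrees C was determined by luminescence with CellTiter-Glo, and concentration-effect curves were then fitted and categorized.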
KB-3-1 tox = qHTS assay for MDR1-selective chemotherapeutics: Primary screen using the parental adenocarcinoma cell KB-3-1; KB-3-1 viability, CellTiter-Glo ATP luminescence, 72 h; Potency, µM (titrated, usually from 46.1 µM), most hits filed as cytotoxic; hit rate 1.4% among 400,000; further: nearly all actives have a fitted effect of over 60% in size
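Luminescent ATP read-out (CellTiter-Glo) measures survival of drug-naive KB-3-1 cells after 72 h compound exposure at 37 °C. Titration series was screened from lowest to highest concentration, with DMSO vehicle plates as background controls.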
DT40 TDP1 no CPT = qHTS for Inhibitors of human tyrosyl-DNA phosphodiesterase 1 (TDP1): qHTS in cells in absence of CPT; DT40 Tdp1-/- hTDP1 cells, no CPT, ATP luminescence, 48 h; Potency, µM (doses to about 46.2 µM), without a hit: top-dose activity change, negative = growth inhibition, most hits filed as inhibitors; hit rate 15% among 420,000; further: nearly all actives have a fitted effect of over 55% in size
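Chicken DT40 Tdp1-/- cells complemented with human TDP1, screened without camptothecin (DMSO vehicle only), 400 cells/well. Compounds pin-transferred, cells incubated at 37 °C for at least 48 hr. Growth read as ATP-dependent luminescence (CellTiter-Glo, 30 min at RT).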
DT40 TDP1 CPT = qHTS for Inhibitors of human tyrosyl-DNA phosphodiesterase 1 (TDP1): qHTS in cells in presence of CPT; chicken DT40 Tdp1-/-;hTDP1 cells + 20 nM CPT, ATP luminescence, 48 h; Potency, µM (highest dose often 46.2 µM), for the others: at the top dose activity change, negative = growth inhibition, actives largely listed as inhibitors; hit rate 12% among 420,000; AID 686979, 2013; further: nearly all actives have a fitted effect of over 55% in size
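Cell growth measured by CellTiter-Glo luminescence after a minimum 48 h, 37 C compound exposure with 20 nM CPT in Tdp1-knockout DT40 cells stably expressing hTDP1, seeded 400/well; qHTS titration format.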
* marks the source's active call; other numbers are inactive results; i = inactive; ? = inconclusive; nt = no result shown; ! = repeats disagree; [ ] = remark or other dose. The call rests on the fitted dose curve; in most records, active means well fitted curve in the direction sought with a large enough effect; inconclusive means small, poorly fitted or top-dose-only effect, or another doubt; inactive means no such curve, though single readings can be large; an effect the other way counts as inactive or inconclusive. Unless noted, on the % scale 0 is the no-effect control and ±100 the full control effect; potency means the concentration at half of the fitted maximal effect.

SMILES	KB-V1 MDR tox	HT1080 IDH1KD tx	HT1080NT lethal	KB-3-1 tox	DT40 TDP1 no CPT	DT40 TDP1 CPT
COc1cc2c(cc1OC)C(COc1cc(C)cc(C)c1)N(C(=O)COc1ccccc1)CC2 (stereo not given)	i	nt	nt	?	23µM*	?
O=C1Nc2cc(C(=O)NCCCN3CCCC3)ccc2S/C1=C\c1ccccc1	i	?	-25%	i	18µM*	?
COc1cccc(NC(=O)CN(C)C(=O)CSCC(=O)Nc2ccc(C)cc2)c1	?	0%	-12%	i	-1%	-1%
COc1ccc(CNC(=O)CCn2nc(C)c3c(C)n(-c4ccccc4)nc3c2=O)c(OC)c1	?	-1%	1%	?	-2%	-3%
Cc1nc2ccccc2c2oc(C(=O)NCC3COc4ccccc4O3)cc12 (stereo not given)	i	-15%	-17%	i	12µM*	21µM*
Cc1cc(N2CCOCC2)c2c(N)c(Br)cc(C)c2n1	?	-2%	0%	?	3.3µM*	?
CCOc1cccc2sc(N(CCN(C)C)C(=O)c3cc4ccccc4cc3OC)nc12	i	21µM*	?	i	?	23µM*
CCc1c(C)nc(Nc2nc(C)c3ccc(OC)cc3n2)[nH]c1=O	i	0%	7%	i	16µM*	?
Cn1c(CNC(=O)CCNC(=O)c2cccc(Br)c2)cc(=O)n(C)c1=O	i	-13%	2%	i	15%	-9%
O=C(NCCCCc1ccccc1)Nc1ccc(F)cc1	i	1%	9%	i	11%	-4%
Cc1ccnc(NCc2c(O)ccc3ccccc23)c1	i	2%	-7%	i	-17%	0%
CCCn1c(=O)[nH]c(=O)c2c1nc(-c1ccc(OC(F)F)c(OC)c1)n2CCOC	i	-2%	-1%	i	-26%	-24%
Cc1ccc2nc(-c3ccc(NC(=O)CCS(=O)(=O)c4ccccc4)cc3)sc2c1	i	-3%	-21%	i	26µM*	?
O=S1(=O)N=C(Oc2ccc(C(F)(F)F)cc2)c2ccccc21	i	nt	nt	?	nt	nt
CCc1ccc(C(=O)c2cn(CC(=O)Nc3ccc(F)c(F)c3)c3cc(OC)c(OC)cc3c2=O)cc1	i	nt	nt	i	16µM*	21µM*
CSc1nc(N)nc(SCC(=O)C23CC4CC(CC(C4)C2)C3)c1C#N	?	?	?	?	18µM*	?
Clc1ccccc1-c1nnc2sc(-c3ccccn3)nn12	i	2%	-4%	i	?	?
CCOC(=O)[C@H]1[C@H]2COc3ccc(Br)cc3[C@@H]2N2C(=O)CN(Cc3ccccc3)C(=O)[C@@]12C	i	5%	0%	i	26µM*	?
COc1ccccc1OCc1nn[nH]n1	i	?	12%	i	2%	1%
N#C/C(=C/c1ccc(Br)s1)C(=O)NCCc1c[nH]c2ccccc12	?	-12%	?	?	21µM*	23µM*
Cc1cc(C)nc(NS(=O)(=O)c2ccc(NC(=O)CCCN3C(=O)c4ccccc4C3=O)cc2)n1	i	12%	0%	i	3%	-18%
O=C1CCCC/C1=C/Nc1ccc(C(=O)O)cc1	i	4%	6%	i	1%	-6%
Cn1nc(-c2ccc(OCC(=O)NCC3CCCO3)cc2)c2ccccc2c1=O (stereo not given)	?	-1%	-11%	i	12µM*	18µM*
CC(=O)c1ccc(NC(=O)Cn2cc3c(n2)CCCC3)cc1	i	nt	nt	i	0%	-9%
N#Cc1cc2c(OCC(O)CN3CCN(C(c4ccccc4)c4ccccc4)CC3)cccc2[nH]1 (stereo not given)	nt	nt	nt	nt	5.6µM*	8.9µM*
SMILES	KB-V1 MDR tox	HT1080 IDH1KD tx	HT1080NT lethal	KB-3-1 tox	DT40 TDP1 no CPT	DT40 TDP1 CPT
S=c1nc2ccccc2c2nc(-c3ccccc3)[nH]n12	i	-5%	-11%	i	9.2µM*	21µM*
CCc1ccc(-n2nc3cc(C)c(NC(=O)c4cccc5ccccc45)cc3n2)cc1	?	nt	nt	i	?	21µM*
CC(C)CCC[C@@H](C)[C@H]1CC[C@H]2[C@@H]3CC[C@@H]4C[C@H](O)CC[C@]4(C)[C@H]3CC[C@]12C	nt	nt	nt	nt	-20%	-10%
OC1CCC(Nc2ccn3nc(-c4cccc(Cl)c4)cc3n2)CC1 (stereo not given)	i	-15%	0%	i	?	?
Cc1ccn2c(NC3CCCC3)c(-c3ccsc3)nc2c1	?	-8%	1%	i	-25%	?
CCc1nnc(NC(=O)COc2ccc([N+](=O)[O-])cc2)s1	i	7%	5%	i	0%	-10%
CC(Sc1nnc(Cc2cccs2)n1C1CC1)C(=O)NC1CCS(=O)(=O)C1 (stereo not given)	i	6%	3%	i	1%	0%
CCC(C)NC(=O)CSc1nc2n[nH]c(C)c2c(=N)n1-c1ccc(C)c(Cl)c1 (stereo not given)	i	nt	nt	i	1.6µM*	3.3µM*
CN(C)S(=O)(=O)c1ccc(N2CCN(S(=O)(=O)c3ccc(F)cc3)CC2)c(Cl)c1	5.8µM*	7.1µM*	10µM*	?	18µM*	18µM*
Cc1ccc(NC(=O)CSc2nccn2Cc2ccccc2)cc1C	i	-17%	-4%	i	21µM*	?
O=C(NC(=S)Nc1ccccn1)c1ccco1	i	-2%	-2%	i	?	13µM*
Cc1ccc(NS(=O)(=O)c2cc3c4c(cccc4c2)C(=O)NC3=O)cc1C	?	5.2µM*	7.3µM*	15µM*	8.2µM*	6.5µM*
CCOC(=O)c1sc(C)c2c(=O)n(Cc3ccc(Cl)cc3)c(C)nc12	i	-16%	-18%	i	16µM*	23µM*
Cc1nc(C)c(-c2csc(N)n2)s1	i	-14%	-15%	i	1%	-2%
COC(=O)c1c(C)[nH]c(C(=O)OCC(=O)c2ccc(C)s2)c1C	i	-7%	-23%	i	?	?
CS(=O)(=O)c1ccc(-c2sc3ccccc3c2C#CCCO)cc1	i	-12%	-19%	i	?	16µM*

Screens: PubChem, National Center for Advancing Translational Sciences (NCATS)
